In all, about 33,000 sequences were measured (“E-score (-0.5 to 0.5)”: median about -0.012, highest 2% from about 0.27 on). The full list was thinned out, with the highest values kept by preference.
Target: T1, Vhr1 (UniProt P40522)
T1 sequence: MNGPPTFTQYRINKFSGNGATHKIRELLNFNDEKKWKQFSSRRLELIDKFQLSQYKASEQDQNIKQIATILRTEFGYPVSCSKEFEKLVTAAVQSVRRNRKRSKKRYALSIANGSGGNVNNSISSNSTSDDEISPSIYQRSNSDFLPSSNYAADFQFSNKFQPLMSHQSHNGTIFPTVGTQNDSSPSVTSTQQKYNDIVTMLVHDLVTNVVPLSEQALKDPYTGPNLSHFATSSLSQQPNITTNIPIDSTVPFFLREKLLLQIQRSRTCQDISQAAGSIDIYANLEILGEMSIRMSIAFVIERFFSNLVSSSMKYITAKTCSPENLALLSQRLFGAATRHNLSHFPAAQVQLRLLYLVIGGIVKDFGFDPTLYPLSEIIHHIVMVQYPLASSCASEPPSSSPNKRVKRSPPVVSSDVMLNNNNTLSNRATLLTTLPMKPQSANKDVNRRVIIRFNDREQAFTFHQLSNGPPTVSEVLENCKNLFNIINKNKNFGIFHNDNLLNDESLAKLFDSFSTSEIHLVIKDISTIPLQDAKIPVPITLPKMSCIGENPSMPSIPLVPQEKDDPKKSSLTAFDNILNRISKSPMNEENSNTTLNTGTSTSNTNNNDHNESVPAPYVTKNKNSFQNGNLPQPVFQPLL
Assay: PBM E-score (8-mer binding enrichment) (E-score (-0.5 to 0.5)); higher = stronger / more preferred TF binding
Details: protein concentration: 200 nM; construct: GST-full length
Procedure: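 Universal 'all 10-mer' protein binding microarrays (Agilent AMADID 015681) probed with GST-tagged S. cerevisiae TFs (full-length or DBD) made by in vitro transcription/translation (PURExpress), about 100-200 nM. Bound TF was detected with fluorescent anti-GST. Each ungapped 8-mer (which stands for itself and its reverse complement) is scored by the PBM enrichment score (E-score), a modified Wilcoxon-Mann-Whitney statistic from -0.5 to +0.5, computed with the Universal PBM Analysis Suite. Scale: above 0.35 generally sequence-specific binding.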

Sequence | PBM E-score
ATGGAGTA | 0.185
AGTGACCG | -0.117
GGCTGGTA | 0.0349
GGACTCAA | 0.143
ATTAGCTA | 0.0108
GATTGGCA | -0.056
CAGTCGTA | 0.132
CCAGTCCG | -0.0813
CAGTCGGA | 0.0502
CCACTCGA | 0.0905
CATGCATG | 0.117
GGGCGTGA | 0.297
ACCGCGGT | 0.0486
ATTGCTTG | -0.00443
AGTAATCA | 0.303
CTCAATCC | -0.0448
ACTGCAGA | -0.0788
CGGTCATC | 0.124
AGGTCATG | 0.136
GGCGGGGA | 0.409
AACAGGAT | -0.0425
AGATCCCT | -0.142
AAAGGCGT | -0.19

Sequence | PBM E-score
GATTCAGA | 0.305
ACCTACGT | -0.0787
GTGTGTTA | 0.278
CTCACATA | 0.186
AGTGACTG | 0.288
ATACATAG | 0.108
GAGTGTGA | 0.278
CCCCACCA | 0.0983
CTCAGTGA | 0.111
AAAGAATG | 0.0281
ACTCCCTG | 0.276
CGCGGGAA | 0.105
GGGACTAA | -0.209
AGACTCCT | 0.186
AAGTCAAT | 0.0223
GAGTCAGA | 0.447
AGTCACAT | 0.402
CGTCTCGC | -0.0775
AAGTCATG | 0.41
ACTCCGAA | 0.116
CCAGCTGG | 0.301
AATCATAG | 0.329
CTATGATC | 0.112

Sequence | PBM E-score
GCGTGTAA | -0.0131
CACCCACG | 0.249
TAGTCATA | 0.356
ATCTTGGA | 0.0371
ATTATTGA | 0.036
ACCCCTGA | 0.143
CTCACACC | 0.0809
GTCCAGCA | -0.0682
AATCAATC | 0.186
CAGTCAGA | 0.224
AATCACGA | 0.159
AATCACCA | 0.33
ACCTCCAT | 0.0255
AGTTACAT | -0.043
AACTATAC | 0.114
ACTATCAT | 0.251
AGTGGGAC | 0.0716
CCAGAGCG | -0.145
ACCCGCGC | 0.342
AATCTAGA | -0.14
CATCCTCG | 0.124
ACTCGCCG | 0.306
GTACTTCA | 0.114

Sequence | PBM E-score
CCTGTGCA | -0.0814
CAGCAGCG | -0.0154
GCAATTCC | -0.163
AGTTAGGC | -0.144
ATGACTAA | 0.42
GTGATTGA | 0.329
AATCAGTG | 0.0903
CATTCAGC | -0.161
GAGACTCA | 0.36
TCTCAACA | 0.113
ACTGAGCC | 0.219
CTAGATGC | 0.00921
TATATATA | 0.318
CAGTCAAC | 0.216
AGGACTGG | 0.113
AAGACTCA | 0.317
ACGTTGGA | 0.0766
CGTGTCAG | 0.037
CTATAGGC | -0.243
CTCAGTCC | -0.0479
AATGATCA | 0.0798
GGAAGAAC | 0.0668
AGTGTCGC | 0.138

Sequence | PBM E-score
CATGTATC | 0.18
TAGGAGCA | -0.0685
TAAAGCAA | -0.0681
CCGCGCGA | 0.22
ATAGTTGA | 0.0409
AGTTCTAG | -0.127
AGTCGCCG | 0.246
CATGATTC | 0.424
GCAGTCAA | 0.0401
ACCACATC | 0.276
AGTAGTCC | 0.0701
CCCGAGTA | 0.184
TACGAAGA | -0.0938
CTGGCTCC | 0.0343
CACTCGCC | 0.147
ATGCTGGA | -0.001
CGAGACTA | 0.202
CTCGAGAA | -0.188
AACTACTA | 0.078
CTGGTTCA | -0.0177
